Results filed as inconclusive are left out. Entries that show only a call come without a potency. Active and inactive are the calls of the source. Calls follow the shape of the dose curve; as a rule, active = well fitted inhibition curve with a large enough effect; inconclusive = small, poorly fitted or top-dose-only effect; inactive = flat fitted curve, though single readings scatter.
Potency is read from the fitted curve at half-maximal effect.

The assay in a line: CHOP2 Reporter Counterscreen Assay for Inhibitors of Ubiquitin-specific Protease USP2a.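 Also: activated enterokinase alone at 50 pM in a cell-free format rather than USP2a or CHOP2; nearly all actives have a fitted effect of over 55% in size.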 Particulars: purified enterokinase, fluorogenic substrate, 485/531 nm; series mostly up to 38.3 µM. The essentials:
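Cell-free counterscreen with pre-activated enterokinase alone (50 pM final) in 20mM Tris-HCl pH 8.0, 2mM CaCl2, 2mM beta-mercaptoethanol, 0.05% CHAPS; compound preincubation 30 min RT, reporter substrate 25nM final, fluorescence read after 10 min (Ex 485/Em 531).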
Consider `O=C(Nn1c(SCc2ccc([N+](=O)[O-])cc2)nc2ccccc2c1=O)c1ccc(F)cc1`, for which the Potency result was “inactive”.

Regarding `COc1cc(C(O)P(=O)(OC(C)C)c2ccc(N(C)C)cc2)cc(OC)c1OC` (stereo not given), the Potency result is “inactive”.

On to `O=[N+]([O-])c1cc(-c2nnc(Nc3ccccc3)c3ccccc23)ccc1N1CCOCC1`, for which the Potency result is “inactive”.

Turning to `COC(=O)c1[nH]c2cc(OC)ccc2c1N`, the Potency result is “inactive”.

On to `O=C(Nc1nnc(-c2cccs2)o1)c1cccc(Oc2ccccc2)c1`, for which the Potency result is “inactive”.

Regarding `COc1ccc(OCC(=O)NCCNC(=O)c2cccnc2)cc1`, the Potency result was “inactive”.

Consider `COc1cccc(/C=N/n2c(SC)nnc2-c2ccccc2)c1O`, for which the Potency result is “inactive”.

With `O=C(CSc1ccc2nnc(-c3cccc(F)c3)n2n1)N1CCCc2ccccc21`, the Potency result is “inactive”.

Regarding `COc1ccc(NC(=O)CSc2ncccc2C(=O)OC(C)C)cc1OC`, the Potency result was “inactive”.

Turning to `CCCCn1c(SCC(=O)N2CCC(C)CC2)nc2cc(S(N)(=O)=O)ccc21`, the Potency entry was “inactive”.

For `O=C(COc1ccccc1)NCCSc1ccccc1`, the Potency result is “inactive”.

For `COc1ccc(-n2c(=S)[nH]c3cc(C(=O)Nc4cc(OC)c(OC)c(OC)c4)ccc3c2=O)c(OC)c1`, the Potency entry was “inactive”.

Take `Cc1ccc2[nH]c(C)c(CCNC(=O)c3cc4cc([N+](=O)[O-])ccc4oc3=O)c2c1`: the Potency result is “inactive”.

For `Cc1ccc(C(=O)Oc2coc(CSc3nnc(NC(=O)c4cccs4)s3)cc2=O)cc1`, the Potency was 3.16 µM (active).

Turning to `CCOC(=O)c1c(NC(C)=O)sc2c1CCCNC2=O`, the Potency entry is “inactive”.

On to `CC(C)(C)C1CCC2(CC1)Nc1cccc3cccc(c13)N2`, for which the Potency entry was “inactive”.

`O=C(O)CCn1c(C2CCCCC2)nc2ccccc21`: the Potency result was “inactive”.

Consider `Cc1cc(C)n2nc(S(=O)(=O)NCCc3ccccc3)nc2n1`, for which the Potency result was “inactive”.

With `O=c1cc(CO)oc(CN2CCN(Cc3ccccc3)CC2)c1O`, the Potency entry is “inactive”.

As to `COc1ccc(NC(=S)NC(=O)/C=C/c2ccco2)cc1`, the Potency result was “inactive”.

On to `O=C(N/N=C/C=C/c1ccccc1)c1ccncc1`, for which the Potency result is “inactive”.

With `CCNc1sc(C(=O)c2cccs2)c(N)c1-c1nc2ccccc2s1`, the Potency entry is “inactive”.

Turning to `CC(C)c1ccc(Nc2nnc(SCC(=O)c3nnc(-c4ccccc4)o3)s2)cc1`, the Potency was 5.01 µM (active).

For `CCCCCCCCCCOC(=O)Cn1c(COc2cccc(C)c2)[n+](C)c2ccccc21`, the Potency was 10 µM (active).

On to `CCOc1cccc(NC(=O)/C(C#N)=C\c2cn(CC(=O)O)c3ccccc23)c1`, for which the Potency result was “inactive”.

As to `COc1cc(/C=C/c2cc[n+](C)cc2)ccc1OCC(=O)Nc1ccc(Cl)c(Cl)c1`, the Potency is 11.2 µM (active).

On to `COc1ccc(C(=O)CSc2nnc(-c3ccco3)c(-c3ccco3)n2)cc1`, for which the Potency was 6.31 µM (active).

With `C/C(CC(=O)N1CCCC1)=N\NC(=O)c1cc2ccccc2cc1O`, the Potency entry was “inactive”.

As to `O=[N+]([O-])c1ccc(Sc2nnnn2-c2ccccc2)c(Cl)c1`, the Potency result is “inactive”.

`CC1Cc2ccccc2N1C(=O)Cn1c(=O)oc2cc(S(=O)(=O)NC3CCCC3)ccc21` (stereo not given): the Potency entry is “inactive”.

Take `Cc1cc(NC(=O)CN2C(=O)NC3(CCCCC3C)C2=O)no1` (stereo not given): the Potency entry is “inactive”.

`CCOC(=O)CCCNC(=O)COC(=O)c1cccc(C)c1O`: the Potency result was “inactive”.

On to `O=C(O)CP(=O)(c1ccccc1)c1ccccc1`, for which the Potency entry is “inactive”.

Regarding `Cc1c(N=C/C=C2\N(C)c3ccccc3C2(C)C)c(=O)n(-c2ccccc2)n1C`, the Potency result was “inactive”.

As to `CC(C)c1ccc(NC(=O)C(c2ccc3c(c2)OCO3)N2CCCCC2)cc1` (stereo not given), the Potency result is “inactive”.

In the case of `O=C(NCCc1ccccc1)c1ccc2nc(-c3ccco3)c(-c3ccco3)nc2c1`, the Potency was 5.01 µM (active).

As to `CCOC(=O)CN1C(=O)S/C(=C/c2ccc(O)c([N+](=O)[O-])c2)C1=O`, the Potency result is “inactive”.

In the case of `COCc1c(C(=O)OCC(=O)c2c(N)n(CC(C)C)c(=O)n(C)c2=O)oc2ccccc12`, the Potency result is “inactive”.

Consider `O=C(NC12CC3CC(CC(C3)C1)C2)C1=COCCO1`, for which the Potency result was “inactive”.

For the compound `O=C(NCCC1=CCCCC1)C1CCCN(S(=O)(=O)c2cnc[nH]2)C1` (stereo not given), the Potency entry is “inactive”.
